# An excerpt weighted towards active compounds, which were near 4.1% of everything screened.
# GDH-TPI inh = GDH-TPI coupled enzyme inhibition counter-screen. GDH-TPI coupled enzyme counterscreen, NADH absorbance. inhibition, % at 4.8 µM. 360,000 compounds, 1.2% hits; in the data active = inhibition above about 30%;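 note: 0% = DMSO wells and 100% = wells lacking the enzyme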
# Rv3671c inh = inhibitors of M. tuberculosis serine protease Rv3671c | P9WHR9 | AID 2606 | inhibition, % at 5.96 µM | 320,000 compounds, 0.048% hits; in the data active = inhibition above about 38%;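 note: extracellular domain of Rv3671c used as enzyme; 0% = enzyme with DMSO and 100% = no enzyme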
# Vc quorum ag = quorum light induction in luxS cqsA deficient V. cholerae | V. cholerae BH1578 lux reporter, luminescence, 6 h | activation, % at 18.7 µM | 350,000 compounds, 0.16% hits; in the data active = activation mostly above about 9.7%, no sharp cut-off
# Mtb FBA inh = inhibitors of M. tuberculosis fructose-bisphosphate aldolase; P9WQA3; purified M. tuberculosis FBA, fluorescence read-out; inhibition, % at 1 µM; 360,000 compounds, 2.3% hits; in the data active = inhibition above about 27%;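 note: 0% = vehicle and 100% = reference inhibitor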
# Target sequence (P9WQA3 whole entry, looked up): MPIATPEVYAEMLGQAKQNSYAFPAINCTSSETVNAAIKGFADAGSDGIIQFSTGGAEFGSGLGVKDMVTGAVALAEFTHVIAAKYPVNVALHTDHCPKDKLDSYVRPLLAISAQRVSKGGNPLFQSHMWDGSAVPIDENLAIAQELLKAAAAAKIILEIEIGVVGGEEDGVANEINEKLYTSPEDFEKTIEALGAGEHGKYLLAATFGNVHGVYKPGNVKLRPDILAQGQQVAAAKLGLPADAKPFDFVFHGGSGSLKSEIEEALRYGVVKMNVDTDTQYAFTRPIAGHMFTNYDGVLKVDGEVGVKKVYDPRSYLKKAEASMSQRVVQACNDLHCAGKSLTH
# UGM FP inh = Mtb UDP-galactopyranose mutase inhibition. P9WIQ1. purified UGM, fluorescence polarization probe displacement. inhibition, % at 10 µM. 320,000 compounds, 0.06% hits. AID 504406; in the data active = inhibition above about 10%, passing the limit was not always enough
# RecA splice inh = Mtb RecA intein splicing inhibition; inhibition, % (test concentration not listed); AID 2221; cell-free RecA intein splicing, fluorescence; P9WHJ3; 290,000 compounds, 0.75% hits; in the data active = inhibition above about 30%;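 note: 0% = vehicle wells and 100% = reference inhibitor control wells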
# The depositor's hits bear a star; i = inactive; . = not tested or not shown; + = active, no number.
SMILES,GDH-TPI inh,Rv3671c inh,Vc quorum ag,Mtb FBA inh,UGM FP inh,RecA splice inh
O=C1NC(=O)/C(=C\c2ccc(Oc3ccc([N+](=O)[O-])cn3)cc2)S1,35.1*,-3.8,-0.5,-2.3,0.9,4.5
COc1ccc(C2=NN3C(=O)c4c(ccc(OC)c4OC)C3C2)cc1 (centres undefined),36.2*,2.0,-4.2,1.3,1.7,-1.7
COc1ccc(-c2cc(-c3ccccc3)n3ncnc3n2)cc1,32.8*,3.1,i,170.1*,3.0,1.5
COc1ccc(C)cc1NC(=O)c1cnc2scc(C)n2c1=O,15.6,.,-0.2,4.5,.,.
COC(=O)COc1cccc(NC(=O)C(c2ccccc2)c2ccccc2)c1,12.9,-5.0,0.9,1.0,1.3,6.0
CC(C)C[C@@H](CNCC(=O)[C@H](C)NC(=O)c1[nH]cnc1C(=O)N[C@@H](C)CN)NC(=O)c1nc[nH]c1C(=O)N[C@@H](C)C(=O)O,-12.5,.,i,1.2,.,.
Cc1no[n+]([O-])c1COc1ccc(/C=C2\NC(=S)NC2=O)cc1,39.2*,-15.4,-0.3,2.7,1.8,4.4
COc1ccc(-n2c(O)c(/C=C3\C=Nc4ccc(Br)cc43)c(=O)[nH]c2=O)cc1,-5.6,-14.2,i,3.4,40.6*,4.4
COc1ccc(C(=O)NCC2CCCN2S(=O)(=O)c2cccs2)cc1 (centres undefined),-2.4,3.6,i,1.2,3.4,1.0
O=C(NNS(=O)(=O)c1ccc(F)cc1)c1ccccc1,10.4,-2.1,1.7,146.7*,0.2,-0.7
CNC(=O)c1cc(Oc2ccc(NC(=O)Nc3ccc(Cl)c(C(F)(F)F)c3)cc2)ccn1,-7.6,-289.6,-4.5,0.3,-3.1,.
Cc1cc(C)c(C#N)c(SCc2[nH]nc3c2C(c2ccc(F)cc2)C(C#N)=C(N)O3)n1 (centres undefined),4.6,-4.0,i,0.2,0.9,31.8*
COCCNC(=O)C1CCCN(Cc2cccc(C#N)c2)CC1 (centres undefined),2.2,.,-0.2,-1.1,.,.
CCC(CC)C1=NN2C(=N)/C(=C/c3ccc(OC(=O)c4ccco4)cc3)C(=O)N=C2S1,9.6,-1.4,i,2.9,1.6,8.1
Cn1nc(-c2ccccc2)c2nc3ccccc3nc21,-8.1,4.4,-0.2,-1.7,28.3*,-2.6
O=C1N=C(N2CCOCC2)S/C1=C\c1ccncc1,20.5,10.0,-0.3,-0.6,-1.6,0.6
CN(C)c1ccc(/C=N/n2c(-c3cccnc3)n[nH]c2=S)cc1,18.2,-0.8,-0.1,-2.5,-0.4,2.9
CCC(NC(=O)COC(=O)C1CC2CCCC(C1)C2=O)c1ccc(Br)cc1 (centres undefined),-4.9,1.5,i,-1.5,-0.3,-2.4
CCc1ccc(C2=NN(CCC(=O)NC(C)CCc3ccccc3)C(=O)CC2)cc1 (centres undefined),22.5,1.1,0.9,3.6,-1.3,1.9
CCCCN(CC)CCNC(=O)CCC(=O)Nc1ccc2nc(N3CCN(C)CC3)cc(C)c2c1,3.4,6.0,-0.3,137.5*,8.1,-35.5
Oc1cccc(/C=N/Nc2nn3cnnc3c3ccccc23)c1,25.4,-7.2,i,2.2,1.8,-5.8
COc1ccc(-c2noc(CN(C)C(=O)c3ccc4c(c3)OCO4)n2)cc1,-2.3,3.4,-0.2,-2.1,-0.3,0.6
Cc1cc(C)c2c(N)c(C(=O)Nc3ccccc3F)sc2n1,10.8,-2.6,1.6,25.6,0.1,-37.3
CN(C)S(=O)(=O)c1ccc(N2CCCC2)c(C(=O)OCC(=O)N2CCN(c3ccccc3)CC2)c1,5.6,-6.9,-2.6,3.5,-1.7,1.8
COc1ccc(CC2S/C(=N/N=C/c3ccccc3O)NC2=O)cc1 (centres undefined),36.7*,6.7,i,-0.4,-0.7,-7.9
COc1ccc(C(=O)/C=C/NCc2ccc(F)cc2)cc1OC,33.8*,0.5,i,-1.0,0.6,1.8
Cc1cc(NC(=O)C(C)SCC(=O)OCc2ccc([N+](=O)[O-])cc2)no1 (centres undefined),1.0,4.1,-10.0,0.2,0.9,1.1
COc1ccccc1NS(=O)(=O)c1ccc2oc(SC(C)C(=O)N3CCNC3=O)nc2c1 (centres undefined),11.8,0.8,-0.9,4.1,-0.9,.

# Screens as filed in PubChem BioAssay.
